Measured values taken from PMC7862700, “An all-to-all approach to the identification of sequence-specific readers for epigenetic DNA modifications on cytosine”.

Columns and labels:
Assay in all cases: DAPPL (digital affinity profiling via proximity ligation, sequencing); 10 mM Tris-HCl pH 7.5, 50 mM NaCl, 1 mM DTT, 4% glycerol, room temperature, 30 min; GST-TFs on glutathione beads, 16-mer random dsDNA library, 0.1% formaldehyde crosslink after washing; high values mean tight binding
[1] = biological target: T1, FEV (Homo sapiens, UniProt Q99581 1-238); settings: protein: recombinant; tags: N-terminal GST; dsDNA, one strand shown
T1 sequence: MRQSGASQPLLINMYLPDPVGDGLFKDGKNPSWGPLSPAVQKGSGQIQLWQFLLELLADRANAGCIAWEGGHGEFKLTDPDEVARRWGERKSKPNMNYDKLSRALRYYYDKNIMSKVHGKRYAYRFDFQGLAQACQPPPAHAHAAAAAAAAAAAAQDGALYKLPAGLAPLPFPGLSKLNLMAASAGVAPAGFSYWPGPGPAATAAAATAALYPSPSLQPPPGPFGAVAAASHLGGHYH
In short: (§1)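 In yeast, human transcription factors were expressed with a GST fusion, then pulled down on glutathione beads and given DNA barcodes. Pooled with a tag-only sample, they were exposed to 200 nmole of a 16-mer random double-stranded DNA library (Tris/NaCl/DTT/glycerol buffer, room temperature, 30 min), washed, crosslinked with 0.1% formaldehyde, proximity-ligated using BsaI/T4 ligase for 1 h at 37 °C, PCR-amplified and read on an Illumina NextSeq500. Each hexamer's frequency of reads for a factor, divided by the matching frequency for the tag-only sample, gives the binding signal.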

[2] = biological target: ETV5 (Homo sapiens, UniProt P41161 1-510); settings: protein: recombinant; tags: N-terminal GST; dsDNA, one strand shown
In short: as §1

[3] = biological target: HSF1 (Homo sapiens, UniProt Q00613 1-529); settings: protein: recombinant; tags: N-terminal GST; chain copies: 3; dsDNA, one strand shown
In short: as §1

[4] = biological target: T2, SPIC (Homo sapiens, UniProt Q8N5J4 1-248); settings: protein: recombinant; tags: N-terminal GST; dsDNA, one strand shown
T2 sequence: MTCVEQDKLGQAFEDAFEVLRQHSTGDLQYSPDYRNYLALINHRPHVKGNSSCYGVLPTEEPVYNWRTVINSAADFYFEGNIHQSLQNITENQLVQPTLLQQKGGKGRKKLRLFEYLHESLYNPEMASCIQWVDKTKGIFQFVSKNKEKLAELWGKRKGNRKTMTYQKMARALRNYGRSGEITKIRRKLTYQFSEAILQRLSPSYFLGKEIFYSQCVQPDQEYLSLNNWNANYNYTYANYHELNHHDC
In short: as §1

[5] = biological target: ELF4 (Homo sapiens, UniProt Q99607 1-663); settings: protein: recombinant; tags: N-terminal GST; dsDNA, one strand shown
In short: as §1

[6] = biological target: T3, ELK4 (Homo sapiens, UniProt P28324-2 1-405); settings: protein: recombinant; tags: N-terminal GST; dsDNA, one strand shown
T3 sequence: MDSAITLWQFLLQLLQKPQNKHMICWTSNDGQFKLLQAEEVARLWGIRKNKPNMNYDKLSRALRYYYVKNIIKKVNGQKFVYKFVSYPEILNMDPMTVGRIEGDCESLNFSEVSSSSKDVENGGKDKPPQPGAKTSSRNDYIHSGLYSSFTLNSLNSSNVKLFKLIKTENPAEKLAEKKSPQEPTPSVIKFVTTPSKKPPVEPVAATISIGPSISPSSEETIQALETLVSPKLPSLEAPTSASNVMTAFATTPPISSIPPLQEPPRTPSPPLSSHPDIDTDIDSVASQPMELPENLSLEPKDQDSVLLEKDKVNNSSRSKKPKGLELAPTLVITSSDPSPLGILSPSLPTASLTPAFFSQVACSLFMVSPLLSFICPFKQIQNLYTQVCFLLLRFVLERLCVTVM
In short: as §1

[7] = biological target: T4, ETV2 (Homo sapiens, UniProt O00321 1-342); settings: protein: recombinant; tags: N-terminal GST; dsDNA, one strand shown
T4 sequence: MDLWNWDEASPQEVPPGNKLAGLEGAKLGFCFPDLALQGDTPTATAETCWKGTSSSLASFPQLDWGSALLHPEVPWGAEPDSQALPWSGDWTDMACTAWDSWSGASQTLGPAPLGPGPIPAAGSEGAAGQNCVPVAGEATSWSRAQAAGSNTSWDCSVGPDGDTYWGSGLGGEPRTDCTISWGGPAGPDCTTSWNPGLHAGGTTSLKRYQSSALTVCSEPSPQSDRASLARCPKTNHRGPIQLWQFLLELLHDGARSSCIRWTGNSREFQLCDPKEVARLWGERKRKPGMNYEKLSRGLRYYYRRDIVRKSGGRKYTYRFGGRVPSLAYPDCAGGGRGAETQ
In short: as §1

[8] = biological target: T5, ELF3 (Homo sapiens, UniProt P78545 1-371); settings: protein: recombinant; tags: N-terminal GST; dsDNA, one strand shown
T5 sequence: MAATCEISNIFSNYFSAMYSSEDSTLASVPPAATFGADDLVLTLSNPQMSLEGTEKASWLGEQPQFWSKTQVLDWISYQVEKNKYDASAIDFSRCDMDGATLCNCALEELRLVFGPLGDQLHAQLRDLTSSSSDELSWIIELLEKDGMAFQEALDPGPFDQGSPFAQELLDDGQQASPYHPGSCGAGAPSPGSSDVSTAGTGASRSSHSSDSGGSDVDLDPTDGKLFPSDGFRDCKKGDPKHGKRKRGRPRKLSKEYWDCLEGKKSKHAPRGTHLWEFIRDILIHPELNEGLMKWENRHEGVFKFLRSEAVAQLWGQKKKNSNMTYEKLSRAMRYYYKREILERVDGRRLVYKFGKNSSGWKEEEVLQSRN
In short: as §1

[9] = biological target: CRX (Homo sapiens, UniProt O43186 1-299); settings: protein: recombinant; tags: N-terminal GST; dsDNA, one strand shown
In short: as §1

[10] = biological target: ETV1 (Homo sapiens, UniProt P50549 1-477); settings: protein: recombinant; tags: N-terminal GST; dsDNA, one strand shown
In short: as §1

[11] = biological target: T6, ERF (Homo sapiens, UniProt P50548 1-548); settings: protein: recombinant; tags: N-terminal GST; dsDNA, one strand shown
T6 sequence: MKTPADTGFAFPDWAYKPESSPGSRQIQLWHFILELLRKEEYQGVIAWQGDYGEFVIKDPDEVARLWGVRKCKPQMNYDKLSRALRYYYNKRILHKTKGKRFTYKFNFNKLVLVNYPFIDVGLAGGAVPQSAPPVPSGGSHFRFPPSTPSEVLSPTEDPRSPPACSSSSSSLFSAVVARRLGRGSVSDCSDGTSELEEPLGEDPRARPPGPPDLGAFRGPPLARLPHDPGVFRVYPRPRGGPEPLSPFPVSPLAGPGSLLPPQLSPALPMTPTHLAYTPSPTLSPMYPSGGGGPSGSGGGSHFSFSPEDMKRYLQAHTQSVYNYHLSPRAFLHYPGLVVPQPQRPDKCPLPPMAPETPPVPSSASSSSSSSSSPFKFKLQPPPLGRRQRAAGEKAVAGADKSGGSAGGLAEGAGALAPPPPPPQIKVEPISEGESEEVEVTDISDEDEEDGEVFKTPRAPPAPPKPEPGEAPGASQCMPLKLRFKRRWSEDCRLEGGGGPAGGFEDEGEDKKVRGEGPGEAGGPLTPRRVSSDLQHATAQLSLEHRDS
In short: as §1

[12] = biological target: T7, ETV3L (Homo sapiens, UniProt Q6ZN32 1-361); settings: protein: recombinant; tags: N-terminal GST; dsDNA, one strand shown
T7 sequence: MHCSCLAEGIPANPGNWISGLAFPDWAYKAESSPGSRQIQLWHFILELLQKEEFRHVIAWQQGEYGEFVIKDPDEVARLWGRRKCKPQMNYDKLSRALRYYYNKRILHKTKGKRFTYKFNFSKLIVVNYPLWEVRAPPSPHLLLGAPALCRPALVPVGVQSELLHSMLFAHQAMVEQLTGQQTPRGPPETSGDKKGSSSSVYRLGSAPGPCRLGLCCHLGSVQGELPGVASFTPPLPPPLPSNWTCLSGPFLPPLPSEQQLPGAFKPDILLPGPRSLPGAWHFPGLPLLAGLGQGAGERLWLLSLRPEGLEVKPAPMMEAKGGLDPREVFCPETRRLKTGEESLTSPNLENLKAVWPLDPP
In short: as §1

[13] = biological target: T8, ETS2 (Homo sapiens, UniProt P15036 1-469); settings: protein: recombinant; tags: N-terminal GST; dsDNA, one strand shown
T8 sequence: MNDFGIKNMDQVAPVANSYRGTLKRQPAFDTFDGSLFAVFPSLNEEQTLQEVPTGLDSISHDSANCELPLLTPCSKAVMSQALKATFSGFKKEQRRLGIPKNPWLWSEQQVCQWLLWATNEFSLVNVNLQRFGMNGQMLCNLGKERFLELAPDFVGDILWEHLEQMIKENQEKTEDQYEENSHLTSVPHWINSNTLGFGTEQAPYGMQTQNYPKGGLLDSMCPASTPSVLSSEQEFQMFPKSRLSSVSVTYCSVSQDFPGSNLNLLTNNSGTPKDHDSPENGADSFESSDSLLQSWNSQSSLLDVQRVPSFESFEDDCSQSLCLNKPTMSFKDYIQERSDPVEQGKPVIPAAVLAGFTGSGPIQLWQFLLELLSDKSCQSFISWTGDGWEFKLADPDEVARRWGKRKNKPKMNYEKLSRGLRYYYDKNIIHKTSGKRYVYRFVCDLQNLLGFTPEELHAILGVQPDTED
In short: as §1

[14] = biological target: T9, SPDEF (Homo sapiens, UniProt O95238 1-335); settings: protein: recombinant; tags: N-terminal GST; dsDNA, one strand shown
T9 sequence: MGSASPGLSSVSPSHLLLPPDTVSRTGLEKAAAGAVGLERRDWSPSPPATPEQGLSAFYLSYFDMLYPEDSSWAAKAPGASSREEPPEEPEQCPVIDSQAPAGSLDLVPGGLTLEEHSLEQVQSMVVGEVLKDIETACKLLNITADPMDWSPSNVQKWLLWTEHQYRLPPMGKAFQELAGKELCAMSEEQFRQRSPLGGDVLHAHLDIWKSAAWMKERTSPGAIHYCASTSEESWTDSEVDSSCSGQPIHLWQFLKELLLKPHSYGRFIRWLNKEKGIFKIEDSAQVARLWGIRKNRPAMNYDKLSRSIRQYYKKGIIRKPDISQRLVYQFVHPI
In short: as §1

[15] = biological target: T10, ETV7 (Homo sapiens, UniProt Q9Y603 1-341); settings: protein: recombinant; tags: N-terminal GST; dsDNA, one strand shown
T10 sequence: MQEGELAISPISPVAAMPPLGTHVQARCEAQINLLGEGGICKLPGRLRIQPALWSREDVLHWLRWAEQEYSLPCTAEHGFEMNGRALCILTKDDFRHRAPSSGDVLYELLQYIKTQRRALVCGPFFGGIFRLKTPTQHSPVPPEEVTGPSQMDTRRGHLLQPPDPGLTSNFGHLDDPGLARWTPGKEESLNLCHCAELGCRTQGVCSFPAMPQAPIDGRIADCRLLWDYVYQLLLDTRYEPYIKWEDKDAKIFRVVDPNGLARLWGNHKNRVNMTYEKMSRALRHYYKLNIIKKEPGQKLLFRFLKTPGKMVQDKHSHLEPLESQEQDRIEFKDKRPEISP
In short: as §1

[16] = biological target: T11, ELF5 (Homo sapiens, UniProt Q9UKW6-2 1-255); settings: protein: recombinant; tags: N-terminal GST; dsDNA, one strand shown
T11 sequence: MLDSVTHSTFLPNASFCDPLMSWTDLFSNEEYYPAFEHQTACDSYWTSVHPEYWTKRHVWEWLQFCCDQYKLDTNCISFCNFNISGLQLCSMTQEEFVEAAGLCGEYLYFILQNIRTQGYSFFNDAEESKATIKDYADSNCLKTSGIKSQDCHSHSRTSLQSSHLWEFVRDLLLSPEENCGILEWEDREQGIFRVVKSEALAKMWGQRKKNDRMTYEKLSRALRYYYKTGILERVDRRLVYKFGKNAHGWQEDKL
In short: as §1

[17] = biological target: T12, ETV3 (Homo sapiens, UniProt P41162-2 1-143); settings: protein: recombinant; tags: N-terminal GST; dsDNA, one strand shown
T12 sequence: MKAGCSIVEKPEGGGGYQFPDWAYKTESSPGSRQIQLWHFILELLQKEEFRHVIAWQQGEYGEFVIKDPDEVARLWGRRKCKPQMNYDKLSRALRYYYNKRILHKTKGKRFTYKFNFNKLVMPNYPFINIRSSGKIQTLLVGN
In short: as §1

[18] = biological target: ETV6 (Homo sapiens, UniProt P41212 1-452); settings: protein: recombinant; tags: N-terminal GST; dsDNA, one strand shown
In short: as §1

ETV6, sequence (P41212 whole entry): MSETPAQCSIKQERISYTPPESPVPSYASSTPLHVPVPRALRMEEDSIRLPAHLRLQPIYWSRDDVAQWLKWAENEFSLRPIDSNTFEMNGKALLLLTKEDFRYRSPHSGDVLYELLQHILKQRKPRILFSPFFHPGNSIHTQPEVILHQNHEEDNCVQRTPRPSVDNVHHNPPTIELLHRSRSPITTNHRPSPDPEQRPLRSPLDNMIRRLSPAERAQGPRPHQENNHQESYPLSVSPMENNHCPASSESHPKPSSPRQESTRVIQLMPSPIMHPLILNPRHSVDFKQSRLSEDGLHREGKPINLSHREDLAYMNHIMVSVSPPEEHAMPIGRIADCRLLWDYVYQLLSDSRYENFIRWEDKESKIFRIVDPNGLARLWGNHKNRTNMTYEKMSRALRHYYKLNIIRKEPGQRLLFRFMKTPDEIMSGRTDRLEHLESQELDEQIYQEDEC
HSF1, sequence (Q00613 whole entry): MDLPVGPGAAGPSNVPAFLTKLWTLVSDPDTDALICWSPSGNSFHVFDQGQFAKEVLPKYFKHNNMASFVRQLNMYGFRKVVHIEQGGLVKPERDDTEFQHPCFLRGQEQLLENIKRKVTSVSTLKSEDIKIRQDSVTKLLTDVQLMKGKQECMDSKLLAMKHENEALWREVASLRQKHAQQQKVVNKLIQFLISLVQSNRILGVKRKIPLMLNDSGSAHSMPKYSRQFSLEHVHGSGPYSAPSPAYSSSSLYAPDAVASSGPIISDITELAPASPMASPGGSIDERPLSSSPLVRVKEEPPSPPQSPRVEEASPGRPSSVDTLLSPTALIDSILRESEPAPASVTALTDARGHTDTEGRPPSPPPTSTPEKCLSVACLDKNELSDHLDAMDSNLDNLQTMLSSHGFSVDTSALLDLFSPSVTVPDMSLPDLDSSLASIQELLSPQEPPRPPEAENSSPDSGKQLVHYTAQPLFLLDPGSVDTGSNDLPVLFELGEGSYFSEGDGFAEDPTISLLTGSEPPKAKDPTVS
ETV5, sequence (P41161 whole entry): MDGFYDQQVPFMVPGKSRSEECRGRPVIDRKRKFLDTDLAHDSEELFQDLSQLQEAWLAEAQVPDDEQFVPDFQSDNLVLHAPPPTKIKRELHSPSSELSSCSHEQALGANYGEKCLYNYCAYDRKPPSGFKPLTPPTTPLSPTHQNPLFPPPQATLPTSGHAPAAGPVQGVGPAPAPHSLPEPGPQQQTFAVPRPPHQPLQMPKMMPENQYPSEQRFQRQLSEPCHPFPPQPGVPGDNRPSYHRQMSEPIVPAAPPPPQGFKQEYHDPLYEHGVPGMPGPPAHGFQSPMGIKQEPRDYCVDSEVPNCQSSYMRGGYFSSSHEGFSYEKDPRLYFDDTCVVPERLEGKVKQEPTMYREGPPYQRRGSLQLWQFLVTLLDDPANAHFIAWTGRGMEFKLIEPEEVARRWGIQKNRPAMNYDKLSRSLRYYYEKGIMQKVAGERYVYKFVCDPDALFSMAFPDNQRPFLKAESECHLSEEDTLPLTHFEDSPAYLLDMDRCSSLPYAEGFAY
CRX, sequence (O43186 whole entry): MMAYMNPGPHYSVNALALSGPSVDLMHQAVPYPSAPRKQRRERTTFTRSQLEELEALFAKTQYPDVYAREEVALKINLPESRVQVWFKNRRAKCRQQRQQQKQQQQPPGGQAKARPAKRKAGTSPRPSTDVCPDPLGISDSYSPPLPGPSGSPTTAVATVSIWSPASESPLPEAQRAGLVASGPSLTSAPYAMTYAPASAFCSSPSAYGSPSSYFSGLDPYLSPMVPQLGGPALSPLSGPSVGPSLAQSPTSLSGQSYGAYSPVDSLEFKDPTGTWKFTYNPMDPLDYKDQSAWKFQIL
ELF4, sequence (Q99607 whole entry): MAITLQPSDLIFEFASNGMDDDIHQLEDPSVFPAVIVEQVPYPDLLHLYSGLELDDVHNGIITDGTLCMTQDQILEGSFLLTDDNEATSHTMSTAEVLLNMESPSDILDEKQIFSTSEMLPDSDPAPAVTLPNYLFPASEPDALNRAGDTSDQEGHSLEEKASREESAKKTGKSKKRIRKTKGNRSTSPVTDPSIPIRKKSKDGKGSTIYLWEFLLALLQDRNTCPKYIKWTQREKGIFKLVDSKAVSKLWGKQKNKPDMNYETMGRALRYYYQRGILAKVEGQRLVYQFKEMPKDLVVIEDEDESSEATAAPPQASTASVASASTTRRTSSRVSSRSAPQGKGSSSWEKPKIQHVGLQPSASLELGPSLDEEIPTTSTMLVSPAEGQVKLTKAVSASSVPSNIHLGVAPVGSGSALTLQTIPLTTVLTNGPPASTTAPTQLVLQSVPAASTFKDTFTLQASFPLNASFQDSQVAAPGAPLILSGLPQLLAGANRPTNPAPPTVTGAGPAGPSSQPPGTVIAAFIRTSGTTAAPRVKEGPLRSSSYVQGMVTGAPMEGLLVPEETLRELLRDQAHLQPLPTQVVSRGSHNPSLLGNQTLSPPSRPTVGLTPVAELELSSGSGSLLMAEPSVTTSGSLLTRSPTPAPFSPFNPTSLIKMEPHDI
ETV1, sequence (P50549 whole entry): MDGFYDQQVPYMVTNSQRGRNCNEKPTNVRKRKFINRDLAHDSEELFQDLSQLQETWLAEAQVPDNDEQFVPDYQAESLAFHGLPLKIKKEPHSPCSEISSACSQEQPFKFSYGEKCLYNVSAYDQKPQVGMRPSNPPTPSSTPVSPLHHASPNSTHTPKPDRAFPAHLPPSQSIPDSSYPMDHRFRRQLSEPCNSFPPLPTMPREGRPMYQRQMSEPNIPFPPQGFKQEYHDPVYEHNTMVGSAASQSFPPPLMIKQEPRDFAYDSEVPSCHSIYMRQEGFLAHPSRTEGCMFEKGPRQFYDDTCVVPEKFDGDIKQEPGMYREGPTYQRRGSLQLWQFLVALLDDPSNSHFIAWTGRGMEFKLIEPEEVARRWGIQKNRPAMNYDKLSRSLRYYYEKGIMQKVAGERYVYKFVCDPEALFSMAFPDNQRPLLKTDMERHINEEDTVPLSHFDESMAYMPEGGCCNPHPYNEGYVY

Sequence: GGGCCT
- binding signal [1]: 1.11 fold enrichment (6-mer frequency, TF over GST control)
- binding signal [2]: 1.27 fold enrichment (6-mer frequency, TF over GST control)
- binding signal [3]: 1.1 fold enrichment (6-mer frequency, TF over GST control)
- binding signal [4]: 1.13 fold enrichment (6-mer frequency, TF over GST control)
- binding signal [5]: 1.24 fold enrichment (6-mer frequency, TF over GST control)
- binding signal [6]: 1.3 fold enrichment (6-mer frequency, TF over GST control)
- binding signal [7]: 1.05 fold enrichment (6-mer frequency, TF over GST control)
- binding signal [8]: 1.19 fold enrichment (6-mer frequency, TF over GST control)
- binding signal [9]: 1.07 fold enrichment (6-mer frequency, TF over GST control)
- binding signal [10]: 1.31 fold enrichment (6-mer frequency, TF over GST control)
- binding signal [11]: 1.37 fold enrichment (6-mer frequency, TF over GST control)
- binding signal [12]: 1.21 fold enrichment (6-mer frequency, TF over GST control)
- binding signal [13]: 1.21 fold enrichment (6-mer frequency, TF over GST control)
- binding signal [14]: 1.24 fold enrichment (6-mer frequency, TF over GST control)
- binding signal [15]: 1.24 fold enrichment (6-mer frequency, TF over GST control)
- binding signal [16]: 1.17 fold enrichment (6-mer frequency, TF over GST control)
- binding signal [17]: 1.21 fold enrichment (6-mer frequency, TF over GST control)
- binding signal [18]: 1.21 fold enrichment (6-mer frequency, TF over GST control)
